Results reported in PubChem BioAssay (NCI).
Compounds without any hit were thinned out: in the full panel of roughly 83,000, 20% have a hit.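 The endpoint reported here, percent growth, reads 100 for growth as untreated, 0 for no net growth and -100 for all cells dead.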 Values without a mark were called inactive. Calls of active or inactive are those of the source. Rule for the calls: active = growth percent below 10; inactive = the rest.

Assays:
Test in all cases: NCI-60 one-dose screen, 48 h (100 = growth as untreated, 0 = no growth, -100 = all killed)
Settings in all cases: 10 µM unless noted
HT29 colon = test system: HT29 colon
SNB-75 CNS = test system: SNB-75 CNS
SNB-19 CNS = test system: SNB-19 CNS
U251 CNS = test system: U251 CNS
PC-3 prostate = test system: PC-3 prostate
SK-MEL-5 melanoma = test system: SK-MEL-5 melanoma
UACC-62 melanoma = test system: UACC-62 melanoma
LOX IMVI melanoma = test system: LOX IMVI melanoma
SK-MEL-28 melanoma = test system: SK-MEL-28 melanoma
SK-MEL-2 melanoma = test system: SK-MEL-2 melanoma
EKVX NSCLC = test system: EKVX NSCLC
SN12C renal = test system: SN12C renal
UO-31 renal = test system: UO-31 renal
TK-10 renal = test system: TK-10 renal
ACHN renal = test system: ACHN renal
CAKI-1 renal = test system: CAKI-1 renal
A498 renal = test system: A498 renal
CCRF-CEM leukemia = test system: CCRF-CEM leukemia
MOLT-4 leukemia = test system: MOLT-4 leukemia

SMILES | growth (HT29 colon) | growth (SNB-75 CNS) | growth (SNB-19 CNS) | growth (U251 CNS) | growth (PC-3 prostate) | growth (SK-MEL-5 melanoma) | growth (UACC-62 melanoma) | growth (LOX IMVI melanoma) | growth (SK-MEL-28 melanoma) | growth (SK-MEL-2 melanoma) | growth (EKVX NSCLC) | growth (SN12C renal) | growth (UO-31 renal) | growth (TK-10 renal) | growth (ACHN renal) | growth (CAKI-1 renal) | growth (A498 renal) | growth (CCRF-CEM leukemia) | growth (MOLT-4 leukemia)
CSc1nc(N)c2c(n1)NC(c1ccccc1)C1CCc3ccccc3C1=N2 (stereo not drawn) | 42.7% | 84% | 79% | 68.2% | 11.9% | 51% | 42.6% | 43.3% | 81.5% | 30.1% | 40.9% | 65.7% | 43% | 112% | 72.3% | 48.2% | 42.7% | 20% | 27.9%
CCCc1cc(CCC)n2nc(N)nc2n1 | 108% | 95.6% | 113% | 110% | 96.9% | 107% | 111% | 105% | 105% | 128% | 115% | 101% | 129% | 114% | 101% | 95.3% | 96% | 93.1% | 94.8%
CC(C)(C)n1cc(-c2ccnc(NCCNS(=O)(=O)c3ccc(C(F)(F)F)cc3)c2)c(-c2ccccc2)n1 | 53.7% | 80.9% | 101% | 75.4% | 65.8% | 80.7% | 80.9% | 93.1% | 100% | 105% | 73.9% | 86% | 58.9% | 104% | 102% | 90.6% | 61.7% | 74.6% | 72.2%
O=C(NS(=O)(=O)c1ccccc1)n1cc(-c2ccncc2)c(-c2cc(O)cc(Cl)c2)n1 | 98.4% | 82.6% | 115% | 104% | 95% | 98.9% | 39.3% | 92.8% | 67.6% | 95.5% | 107% | 100% | 91.9% | 127% | 84.5% | 94.2% | 103% | 87.4% | 79.3%
CC/C(=C(/c1ccc(Cl)cc1)c1ccc(OCCCN(C)C)cc1)c1ccc(OC)cc1 | 1.68% (active) | 81% | 82.8% | 6.12% (active) | 49.3% | 63.4% | 104% | 16.6% | 76.6% | 105% | 91% | 83.3% |  | 66.7% | 83.6% | 82.3% | 76.3% | 37% | 28.1%
Cc1ccccc1NC(=O)c1sc2nc3c(cc2c1N)CCCC3 | 7.53% (active) | 37.8% | 30.9% | 23% | 29.9% | 20.5% | 27.6% | 40.5% | 75.1% | 26.4% | 45.8% | 37.3% | 45.2% | 57.5% | 51.2% | 51% | -3.82% (active) | 20.9% | 27.4%
C=C(c1ccc(OC)c(/C=C/C(=O)c2cc(OC)c(OC)c(OC)c2)c1)c1cc(OC)c(OC)c(OC)c1 | 0.495% (active) | 49.8% | -3.73% (active) | -49.3% (active) | 31.5% | -69.3% (active) | -70% (active) | -87.3% (active) | -77.3% (active) |  | 15% | -13.9% (active) | -85.6% (active) | 24.3% | -79.9% (active) | 24.6% | -23.5% (active) | 17.9% | 12%
COc1ccc(C2=C/C(=C\c3ccccc3O)C(=O)N2Cc2ccccc2)cc1 | 102% |  | 82.3% | 83.9% | 52.2% | 66.2% | 63.9% | 81% | 79.9% | 51.4% | 82.1% | 95.8% | 68.4% | 85.3% | 93.4% | 93.2% | 98.3% | 73.4% | 66.8%
CC(C)n1cc(C2=C(c3cccc4ccccc34)C(=O)NC2=O)c2cc(Br)ccc21 | 43.1% |  | 82.6% | 60.4% | 57.8% | -0.736% (active) | 60% | 1.07% (active) | 90.7% | 73.8% | 85% | 75.4% | 58% | 109% | 53.8% | 27.9% | -8.37% (active) | 52.8% | 49%
O=C(CSc1nnc(-c2ccc(Cl)c(Cl)c2)n1-c1ccccc1)Nc1ccc(C(=O)/C=C/c2ccc(Cl)cc2)cc1 | 85.9% | 69.9% | 94.1% | 84% | 62.5% | 93.1% | 76.7% | 97.5% | 104% | 78.6% | 88.3% | 89.4% | 66.2% | 93.3% | 98% | 74.2% | 82.5% | 83.7% | 80.5%
CCN1C(=O)N(CC)C2C1NN=c1s/c(=C3\C(=O)N(C)c4ccccc43)c(=O)n12 (stereo not drawn) | 11.5% | -10.8% (active) | 37.2% | 34.9% | 35% | 32.8% | 29.1% | 47.7% | 52.6% | 60.3% | 57.8% | 36.9% |  | 69.8% | 40.9% | 42.2% | -26.9% (active) | 30.8% | 45.1%
COc1cc2c(c(OC)c1OC)CCC(c1cccc(C(=O)Nc3ccccc3Br)c1)O2 (stereo not drawn) | 82.4% | 65.8% | 90.1% | 90.7% | 76.1% | 86.3% | 66.2% | 90.2% | 94.6% | 87.8% | 90.1% | 85.4% | 67.3% | 87.5% | 86.2% | 95.4% | 56.6% | 86.1% | 50.4%
C/C(=N\NC(=O)c1ccc(C(C)(C)C)cc1)c1ccc(O)cc1O | 25.3% | 54.7% | 40.1% | 25.2% | 33.8% | -41.9% (active) | 14.1% | -4.95% (active) | 36.1% |  | 22% | 33.7% | 16.8% | 40.5% | 16.5% | 17.1% | 42.3% | 14.5% | 
Cc1c2cnccc2c(C)c2c1c1cc(C(=O)O)ccc1n2C | 7.11% (active) | -7.4% (active) | 2.23% (active) | 0.0209% (active) | 10.4% | -84.7% (active) | -55% (active) | -27.1% (active) | -27.4% (active) | -65.5% (active) | 16% | 0.942% (active) | -36.5% (active) | -7.59% (active) | -15% (active) | -6.62% (active) | -57.4% (active) | 5.53% (active) | 1.6% (active)
O=C1N/C(=N/N=C(c2ccccc2)c2ccccc2)S/C1=C\c1ccc(Br)cc1 | 81.8% | 101% | 100% | 91.3% | 89.8% | 97.2% | 79.8% | 98.5% | 112% | 96.7% | 101% | 98% | 73.1% | 107% | 97.7% | 77.2% | 89.2% | 84.4% | 106%
